Laboratory results: PubChem BioAssay AID504327 (National Center for Advancing Translational Sciences (NCATS), 2011)
Values joined by “and” are separate entries in the source; they are usually repeats but may differ in a detail not shown here. Equal values may be shown once. About 820 (0.21%) of roughly 390,000 compounds were called active. Entries that show only a call come without a potency. Not shown: some 3% with an inconclusive outcome. The sample holds actives, similar compounds and a random draw of the others, so the mix is not that of the screen. The call rests on the fitted dose curve; in most records, active means well fitted inhibition curve with a large enough effect; inconclusive means small, poorly fitted or top-dose-only effect, or another doubt; inactive means no such curve, though single readings can be large or run the other way. Some compounds were tested as several samples or in several runs, with calls that do not always agree. Non-standard residues stand in square brackets, D forms with d. Residues, ends and D or L forms follow the SMILES beside them. Groups on a side chain read outwards from the residue. *: point of attachment. X1 = CCC(C)C(N)C1=NC(C(=O)*)CS1; Orn = NCCC[CH](N)C(=O)O

Target: Histone acetyltransferase KAT2A (Homo sapiens) (UniProt Q92830)
Experiment: qHTS Assay for Inhibitors of GCN5L2
Conditions: GCN5L2 HAT assay, ThioGlo1 CoA-SH fluorescence; series mostly up to 58.9 µM
Text: Histone acetyltransferase (HAT) enzymes transfer a […] group from acetyl-coenzyme A to the epsilon-amino group of conserved lysine residues of N-terminal histone tails. Acetylation results in charge neutralization of this positively charged amino acid, decreasing interactions with the […] backbone and making the DNA more accessible for transcription. HATs have been recognized as an emerging drug target for treatment of cancer, diabetes, asthma, chronic obstructive pulmonary disease, cardiac disease, and viral infection. Protein identified with HAT activity include the […] like 2 (GCN5L2, a.ka. Histone acetyltransferase KAT2A) which acetylates histone H3 at Lys9, 14, 18, 13, and to lesser extent histones H4 and H2B. This activates transcription of the gene by modulating chromatin structure and installing the acetyllysine recognition mark for bromodomain-containing coactivator proteins.
A quantitative high throughput screen was developed to identify small molecule inhibitors. The assay is based on the principle that it measures formation of reduced CoA with the pro-fluorescent maleimide derivative ThioGlo1 that becomes fluorescent upon reaction with the free thiol of CoA.
A large number of artifacts are expected in this primary screen, compounded by the assay format (fluorescent artifacts) and by the high top concentration tested for each substance. This BioAssay data deposition should be used with caution, and counterscreen and secondary assay validation is essential since very few actives from the primary screen are expected to be true inhibitors of GCN5L2.
[2] Yasgar, et al. Compound Management for Quantitative High-Throughput Screening. JALA. 2008 Apr;13(2):79-89.
[3] Inglese, et al. Quantitative high-throughput screening: a titration-based approach that efficiently identifies biological activities in large chemical libraries. Proc Natl Acad Sci. 1;103(31):11473-8. 2006. PMID: 16864780
NIH Molecular Libraries Probe Production Network [MLPCN]
NIH Chemical Genomics Center [NCGC]
Structural Genomics Consortium (SGC)
To each well of a 1,536w plate, 3ul of GCN5L2 (final concentration 20nM, in 50mM HEPES, 0.1mM EDTA (pH 7.5), 0.01% Tween-20 buffer) are added using a Kalypsys dispenser. Only buffer is added to some wells as a control. A Kalypsys pin-tool transferred 23nl of library compound solution in DMSO to each well, as well as the control inhibit garcinol. . Following a 15 min incubation of enzyme with compounds at room temperature, 1ul mixture of ThioGlo1 (50uM final), H3(1-25) peptide (75uM final), and Acetyl-CoA (70uM final) is added. Plates are read immediately on the ViewLux (PerkinElmer) (Ex340nm/Em540nm) for a 0 min read, incubated for 20 min at room temperature, and read again on the ViewLux with the same settings. The initial read was carried out to identify compounds that are potentially fluorescent.
Potency means the concentration at half of the fitted maximal effect.

Sequence of Histone acetyltransferase KAT2A (Homo sapiens) (Q92830 whole entry, looked up): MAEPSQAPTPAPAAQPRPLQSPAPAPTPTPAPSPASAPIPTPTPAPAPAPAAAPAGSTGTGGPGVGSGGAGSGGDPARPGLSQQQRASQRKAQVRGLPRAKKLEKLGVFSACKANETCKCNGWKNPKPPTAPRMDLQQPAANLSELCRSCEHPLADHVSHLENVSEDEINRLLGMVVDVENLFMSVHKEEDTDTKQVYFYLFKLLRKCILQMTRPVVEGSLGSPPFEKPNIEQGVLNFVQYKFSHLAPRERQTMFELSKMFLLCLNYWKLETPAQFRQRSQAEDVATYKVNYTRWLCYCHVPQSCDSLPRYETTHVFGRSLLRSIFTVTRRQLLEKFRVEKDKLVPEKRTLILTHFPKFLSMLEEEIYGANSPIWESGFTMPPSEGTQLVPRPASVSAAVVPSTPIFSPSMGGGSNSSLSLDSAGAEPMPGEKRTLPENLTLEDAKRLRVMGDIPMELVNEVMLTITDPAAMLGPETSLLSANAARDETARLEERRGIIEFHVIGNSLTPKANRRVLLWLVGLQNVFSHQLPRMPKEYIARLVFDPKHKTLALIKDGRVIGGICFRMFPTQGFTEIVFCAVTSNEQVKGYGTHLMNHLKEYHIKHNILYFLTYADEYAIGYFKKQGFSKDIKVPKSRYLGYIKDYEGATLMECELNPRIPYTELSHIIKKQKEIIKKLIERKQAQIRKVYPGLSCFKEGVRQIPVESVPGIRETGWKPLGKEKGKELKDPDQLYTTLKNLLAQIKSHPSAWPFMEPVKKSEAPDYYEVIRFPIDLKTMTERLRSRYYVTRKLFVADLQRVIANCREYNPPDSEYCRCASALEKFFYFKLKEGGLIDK

| Structure (SMILES) | Potency | activity change, negative = inhibition |
| --- | --- | --- |
| O=c1cc(-c2ccccc2)n2c(SCc3ccccc3)nnc2[nH]1 | inactive | – |
| CO[C@@]12[C@@H](COC(N)=O)C3=C(C(=O)C(C)=C(N)C3=O)N1C[C@@H]1N[C@@H]12 | inactive | – |
| O=c1c(CCc2ccccc2)nc2cncnc2n1C1CC1 | inactive | – |
| CC1=C/C(=N\OS(=O)(=O)c2ccccc2)C=CC1=O | 14.1 µM (active) | – |
| Cc1cnc(CNc2cc(-c3c(C)noc3C)ncn2)cn1 | inactive | – |
| O=S(O)S(=O)(=O)O | inactive | – |
| Cc1ccc(S(=O)(=O)N2CCCCC2)cc1NC(=O)c1cccnc1 | inactive | – |
| O=c1[nH]c(=S)[nH]c2[nH]c(=S)[nH]c12 | 4.47 µM (active) and 3.55 µM (active) | – |
| COc1ccccc1CNC(=O)c1ccc(N(C)S(=O)(=O)c2ccc(C)cc2)cc1 | inactive | – |
| O=C(CN(c1cc(C(F)(F)F)ccc1Cl)S(=O)(=O)c1ccccc1)NCc1cccnc1 | inactive | – |
| COc1cc2c(cc1OC)CC(=O)N(CCCN(C)C[C@H]1Cc3cc(OC)c(OC)cc31)CC2 | inactive | – |
| N#Cc1cccc(-c2nc3cnc(N4CCNCC4)nc3n(C3CC3)c2=O)c1 | 28.2 µM (active) | – |
| C[C@@H]1C(c2ccc(F)cc2)=NN(c2ccc(Br)cc2)[C@H]1C(=O)N1CCOC1=O | inactive | – |
| CC(C)NC(=O)N1CC[C@@]2(CCCN(C(=O)c3ccco3)C2)C1 | inactive | – |
| O=C1OC(C(O)CO)C(O)=C1O (stereo not drawn) | inactive | – |
| CCNc1ncc2nc(CCc3ccccc3)c(=O)n(-c3ccc(OC)cc3)c2n1 | inactive | – |
| CC(=O)OCC(=O)[C@@]1(O)CCC2C3CCC4=CC(=O)CC[C@]4(C)C3C(=O)C[C@]21C (stereo partly drawn) | inactive | – |
| CC[C@H](C)[C@H](NC(=O)[C@H](CCCNC(=N)N)NC(=O)[C@H](CCCNC(=N)N)NC(=O)[C@H](CC(C)C)NC(=O)[C@H](Cc1ccccc1)NC(=O)CNC(=O)CNC(=O)[C@@H](N)Cc1ccc(O)cc1)C(=O)N[C@@H](CCCNC(=N)N)C(=O)N1CCC[C@H]1C(=O)N[C@@H](CCCCN)C(=O)N[C@@H](CC(C)C)C(=O)N[C@@H](CCCCN)C(=O)N[C@@H](Cc1c[nH]c2ccccc12)C(=O)N[C@@H](CC(=O)O)C(=O)N[C@@H](CC(N)=O)C(=O)N[C@@H](CCC(N)=O)C(=O)O | inactive | – |
| COC(=O)CC1C(C)(C)C(OC(C)=O)C2CC3=C4CC(=O)OC(c5ccoc5)[C@]4(C)CCC3[C@@]1(C)C2=O (stereo partly drawn) | inactive | – |
| COCCNc1ncnc2ccc(-c3cccnc3)cc12 | inactive | – |
| Brc1ccc(C2=NCCC(c3ccccc3)O2)cc1 (stereo not drawn) | inactive | – |
| Nc1nc2c(ncn2[C@@H]2O[C@H](COP(=O)(O)OP(=O)(O)OP(=O)(O)O)[C@@H](O)C2O)c(=O)[nH]1 (stereo partly drawn) | inactive | – |
| Cn1cc(-c2nc3cnc(N4CCNCC4)nc3n(CCc3ccccc3)c2=O)c2ccccc21 | inactive | – |
| O=C(Nc1cccc(F)c1)N1CC2(CCN(C(=O)c3cnccn3)CC2)C1 | inactive | – |
| C=CCOC(=O)C(=C)C | inactive | – |
| CC(C)=CCC/C(C)=C/CC/C(C)=C/CC/C(C)=C/CO | inactive | – |
| CCC(C)C(N)C1=NC(C(=O)NC(CC(C)C)C(=O)NC(CCC(=O)O)C(=O)NC(C(=O)NCCCCC2NC(=O)C(CC(N)=O)NC(=O)C(CC(=O)O)NC(=O)C(Cc3cnc[nH]3)NC(=O)C(Cc3ccccc3)NC(=O)C(C(C)CC)NC(=O)C(CCCN)NC2=O)C(C)CC)CS1 (stereo not drawn) (cyclo(DNK([Ile-Glu-Leu-X1])[Orn]IFH); configuration not given here) | inactive | – |

| Structure (SMILES) | Potency | activity change, negative = inhibition |
| --- | --- | --- |
| COc1ccccc1CCn1c(=O)c(-c2cn(C)c3ccccc23)nc2cncnc21 | inactive | – |
| COc1ccc(-c2nc3ccc(C(=O)NCc4ccc(C)cc4)cc3nc2-c2ccc(OC)cc2)cc1 | inactive | – |
| O=C1NS(=O)(=O)c2ccccc21 | inactive | – |
| OCCN1CCN(CC/C=C2\c3ccccc3Sc3ccc(C(F)(F)F)cc32)CC1 | inactive | – |
| CN1CCN(c2ncc3nc(-c4ccc(Cl)cc4)c(=O)n(-c4ccccc4)c3n2)CC1 | inactive | – |
| CC(C)C1=CC2=CC[C@@H]3[C@](C)(CO)CCC[C@]3(C)C2CC1 (stereo partly drawn) | inactive | – |
| Cc1c(C)n(Cc2ccc(Cl)cc2)c2ccc(C(=O)N3CCN(c4ccccc4F)CC3)cc12 | inactive | – |
| O=C(O)CCCCC(=O)O | inactive | – |
| Cc1ccccc1-c1ccc(C(=O)O)s1 | inactive | – |
| Nc1nc2c(nc(Cl)n2C2OC(CO)C(O)C2O)c(=O)[nH]1 (stereo not drawn) | inactive | – |
| CCOC(=O)C1C/C(=C\C(C)=O)c2cccc(C(F)(F)F)c2O1 (stereo not drawn) | – | 8.45% [at 88.6 µM] (inactive) |
| CN(Cc1ccco1)c1ncncc1-c1ccoc1 | inactive | – |
| C[C@]12CC[C@@H]3C(=CCc4cc(O)ccc43)[C@@H]1CCC2=O | inactive | – |
| COc1ccccc1N1CCN(C[C@@H]2CN3C(=O)N(C)c4ccccc4C3=N2)CC1 | inactive | – |
| COc1ccc(CNc2ncncc2-c2ccccc2C)c(OC)c1 | inactive | – |
| O=C(Nc1cccc(C(F)(F)F)c1)c1ccc(N2CCNCC2)c([N+](=O)[O-])c1 | inactive | – |
| COc1ccc(C(=O)N2CCC3(CCCN(C(c4ccccc4)c4ccccc4)C3)CC2)cc1 | inactive | – |
| NCCCCC(N)C(=O)O (stereo not drawn) | inactive | – |
| CCCc1cc(=S)n2c([nH]c3ccccc32)c1C#N | 22.4 µM (active) | – |
| O=C1OCCN1C(=O)[C@H]1[C@H](c2ccc(Cl)cc2)C(c2cccc(Cl)c2)=NN1c1ccc(Br)cc1 | inactive and 12.6 µM (active) | – |
| CC(C)Cn1c(=O)c2ccccc2n2c(-c3cccc(Cl)c3)nnc12 | inactive | – |
| COc1cccc(Nc2ncc3ncc(=O)n(C4CC4)c3n2)c1 | inactive | – |
| O=C(Nc1c(C(=O)N2CCCCC2)cnn1-c1ccccc1)c1ccco1 | 17.8 µM (active) | – |
| CCOc1ccc(NC(=O)c2ncoc2-c2ccco2)cc1 | inactive | – |
| C=C(C)C1CC=C(C)C(O)C1 (stereo not drawn) | inactive | – |
| C=C1O[C@@](CO)(n2cnc3c(N)ncnc32)[C@H](O)[C@@H]1O | inactive | – |
